Test results: PubChem BioAssay AID1851 (National Center for Advancing Translational Sciences (NCATS), 2009)
In all, about 16,000 compounds went through this assay and about 5,700 (36%) were called active. Inconclusive results (about 24%) are left out. This is one part of the list. Unmarked numbers belong to inactive results. The call rests on the fitted dose curve; in most records, active means well fitted curve in the direction sought with a large enough effect; inconclusive means small, poorly fitted or top-dose-only effect, or effect the other way; inactive means no such curve, though single readings can be large or run the other way.

What follows are compounds tested against Cytochrome P450 1A2 (Homo sapiens) (UniProt P05177) (assay: Cytochrome panel assay with activity outcomes). Conditions: recombinant CYP, pro-luciferin dealkylation, luminescence, p450-cyp1a2; series mostly up to 57.1 µM; activity, negative = inhibition: at the top concentration.
On the % scale 0 is the no-effect control and ±100 the full control effect.

Cytochrome P450 1A2 (Homo sapiens), sequence (P05177 whole entry, looked up): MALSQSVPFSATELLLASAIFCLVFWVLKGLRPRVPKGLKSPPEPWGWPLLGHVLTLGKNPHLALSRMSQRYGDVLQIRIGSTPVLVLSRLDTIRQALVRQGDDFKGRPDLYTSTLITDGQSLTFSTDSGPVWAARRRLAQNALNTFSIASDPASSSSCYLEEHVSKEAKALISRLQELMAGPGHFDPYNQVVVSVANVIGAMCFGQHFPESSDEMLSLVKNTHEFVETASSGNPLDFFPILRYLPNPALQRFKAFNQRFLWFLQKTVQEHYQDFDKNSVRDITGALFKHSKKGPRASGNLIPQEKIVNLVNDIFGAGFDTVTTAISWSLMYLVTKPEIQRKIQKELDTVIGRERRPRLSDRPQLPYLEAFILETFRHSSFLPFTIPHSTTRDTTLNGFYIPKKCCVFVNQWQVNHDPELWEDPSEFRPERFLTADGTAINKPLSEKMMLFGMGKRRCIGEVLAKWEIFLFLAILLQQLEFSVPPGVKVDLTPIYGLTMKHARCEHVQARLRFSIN

| SMILES | activity, negative = inhibition | AC50 |
| --- | --- | --- |
| COc1ccc(COC(=O)N/N=C2/C[C@@H](O)[C@@H](O)[C@@H]3[C@@H]4C(=O)N(C(C)(C)C)C(=O)[C@H]4CC[C@H]23)cc1 | -10.2% [at 11.4 µM] | – |
| CCOc1ccc(N/N=C(/C#N)C(N)=O)cc1 | – | 5010 nM (active) |
| c1cn(-c2ncnc3ccc(-c4ccoc4)cc23)cn1 | – | 1260 nM (active) |
| COc1ccc(C(=O)Nc2ccc(S(=O)(=O)N3CCOCC3)cc2)cc1OC | 7.02% | – |
| CS(=O)(=O)Nc1cccc(-c2nc(NCc3ccccc3)c3ccccc3n2)c1 | – | 2510 nM (active) |
| CC(C)=CCC/C(C)=C/CO/N=C1/[C@H]2O[C@@H]2[C@@H](O)[C@H]2[C@H]1CCn1c(=O)n(-c3ccccc3)c(=O)n12 | 3.05% [at 11.4 µM] | – |
| O=C(N/N=C/c1c(Nc2cccc(C(F)(F)F)c2)nc2ccccn2c1=O)c1ccccc1 | – | 2820 nM (active) |
| CCCCCCCCCCCCCCCCCCNC(=O)OC[C@@H](COP(=O)([O-])OCC[n+]1ccsc1)OC | 16.8% | – |
| O=C(c1cccc(F)c1)N1CCC[C@@]2(CCN(c3cccc(-c4ccccc4)c3)C2)C1 | – | 15800 nM (active) |
| O=C(c1n[nH]c(=O)c2ccccc12)N1CCN(C2c3ccccc3-c3ccccc32)CC1 | – | 15800 nM (active) |
| CCCCNC(=O)C1C2C=CC3(CN(Cc4ccccc4Cl)C(=O)C13)O2 (stereo not given) | -27% | – |
| COc1ccccc1CNc1nc(-c2cccnc2)nc2ccccc12 | – | 1000 nM (active) |
| C=CCSc1ccsc1C(=O)O | 4% | – |
| COc1ccc2cc(CCNC(=O)C3CC3)c(=O)[nH]c2c1 | – | 12600 nM (active) |
| CN(C)c1ncc2nc(-c3ccc(F)cc3)c(=O)n(Cc3cccs3)c2n1 | – | 1000 nM (active) |
| CC1(C)Oc2cc(N)c([N+](=O)[O-])cc2O1 | – | 8910 nM (active) |
| Cc1cc(C)cc(N(C(=O)c2ccccn2)C(C(=O)NC2CCCCC2)c2cccs2)c1 (stereo not given) | -5.91% | – |
| CS(=O)(=O)Nc1cccc(-c2nc(Nc3ccncc3)c3ccccc3n2)c1 | – | 631 nM (active) |
| O=C(NCC1CCCO1)c1ccc2c(=O)n(Cc3ccco3)c(SCC(=O)N3CCCC3)nc2c1 (stereo not given) | -4.77% | – |
| Cc1ccc(C)c(-c2cc(C(=O)NCc3cccs3)c3ccccc3n2)c1 | – | 2240 nM (active) |
| Cc1nc2cnc(N3CCOCC3)nc2n(C)c1=O | – | 6310 nM (active) |
| O=C(Oc1ccc(C(=S)N2CCOCC2)cc1Br)c1cc(Cl)ccc1Cl | -15.3% | – |
| CC(=O)NCCNc1nc(-c2ccc3c(c2)OCO3)nc2ccccc12 | – | 2510 nM (active) |
| CN(C)c1ccc(O)c2c1C[C@H]1C[C@H]3[C@@H](N(C)C)C(=O)C(C(N)=O)=C(O)[C@]3(O)C(=O)C1=C2O | -5.13% [at 25.6 µM] | – |

| SMILES | activity, negative = inhibition | AC50 |
| --- | --- | --- |
| O=C(c1csnn1)N1CCC2(CC1)CCN(c1ncccn1)CC2 | 5.92% | – |
| COc1ccccc1-c1ccc2ncnc(N(C)C)c2c1 | – | 1260 nM (active) |
| CC(=O)Nc1ccc2c(c1)C(=Nc1ccc(C(=O)O)cc1)c1ccccc1-2 | – | 316 nM (active) |
| O=C(Cc1ccc(Cl)cc1)Nc1cccc(-c2nnc(-c3ccco3)o2)c1 | -2.23% | – |
| O=S(=O)(c1ccccc1)N1CCC2(CCN(c3ncccn3)CC2)CC1 | 5.5% | – |
| COC(=O)C[C@@H]1O[C@H]1[C@H](C)[C@@H](OC)C(C)C | -6.59% [at 11.4 µM] | – |
| Cc1cccc(CN2CCN(CC(=O)O)C2=O)c1 | 9.94% | – |
| COc1ccccc1NC(=S)NNC(=O)c1c(Cl)c(C)nn1C | -12.1% | – |
| COC(=O)N1CCC2(CCCN(Cc3nccs3)C2)CC1 | -13.7% | – |
| Cc1ccccc1-c1ccc2ncnc(-n3ccnc3)c2c1 | – | 794 nM (active) |
| COc1cc(O)oc1C=Nc1ccc(Cl)cc1 | – | 2240 nM (active) |
| O=C1O[C@@H]([C@H](O)[C@H](O)[C@H](O)CO)[C@@H](O)[C@@H]1O | -12.7% [at 11.4 µM] | – |
| COc1ccc(Oc2ncc3nc(CCc4ccccc4)c(=O)n(C4CC4)c3n2)cc1 | – | 12600 nM (active) |
| CCn1c2ccccc2c2cc(N=C3SC(CC(=O)Nc4ccccc4OC)C(=O)N3C)ccc21 (stereo not given) | -20.4% | – |
| COc1cccc(NC(=O)c2oc3ccccc3c2NC(C)=O)c1 | – | 2510 nM (active) |
| Cc1ccc(SCc2nnc(NC(=O)c3ccccc3)s2)cc1 | -7.04% | – |
| Nc1ccc(S(=O)(=O)Nc2ccc(Cl)nn2)cc1 | -7.06% [at 25.6 µM] | – |
| COc1ccccc1/C=C/C(=O)c1ccc(Cl)cc1 | – | 3550 nM (active) |
| Cc1ccc(C(=O)c2c[nH]c(C(=O)NCCCN3CCOCC3)c2)cc1 | -13.6% | – |
| COc1ccc2oc(-c3ccc(C)c(NC(=O)CSc4ccc(Cl)cc4)c3)nc2c1 | – | 3160 nM (active) |
| Cc1cccc(-c2n[nH]c([N+](=O)[O-])n2)c1 | – | 14100 nM (active) |
| COc1ccc(O[C@H]2C=C[C@@H](c3ccccc3)O[C@@H]2CO/N=C(\C)CCN2CCCCc3nc(C)c(C)cc32)cc1 | 0.173% [at 11.4 µM] | – |
| Cc1nc(NCc2ccco2)c2c3c(sc2n1)CCC3 | – | 2510 nM (active) |
| Clc1ccc(CO[C@@H](Cn2ccnc2)c2ccc(Cl)cc2Cl)cc1 | – | 100 nM (active) |

| SMILES | activity, negative = inhibition | AC50 |
| --- | --- | --- |
| O=C(OCn1ncc(Cl)c(Cl)c1=O)c1cccc(C(F)(F)F)c1 | – | 2000 nM (active) |
| O=c1c(-c2ccccc2)nc2cnc(N3CCOCC3)nc2n1C1CC1 | – | 3160 nM (active) |
| CCCC(=O)Nc1ccc(C(=O)NNC(=S)NC(=O)c2cccs2)cc1 | 3.27% | – |
| CCN(CC)C(=O)Cn1cc(/C=C(\C#N)C(=O)N2CCN(c3ccccc3)CC2)c2ccccc21 | -12.4% | – |
| C[C@@H](Cc1ccccc1)Nc1ncnc2c1ncn2[C@@H]1O[C@@H](CO)[C@H](O)[C@@H]1O | 1.16% | – |
| C[C@@H]1O[C@H]2C3=C(C(=O)[C@H]4O[C@@H]4[C@H]3O)[C@@H]1[C@@H]1[C@@H](C)OC=C3[C@H](O)[C@H]4O[C@@H]4/C(=N\OCc4ccccc4)[C@]312 | -0.558% [at 11.4 µM] | – |
| COc1cccc([C@@H]2Oc3ccc(OC)cc3/C(=N/O[C@@H](C)c3cc(-c4c(C)cc(C)cc4C)no3)[C@@H]2O)c1 | -10.9% [at 11.4 µM] | – |
| Cc1cccc(CNc2cc(-c3ccc(C(=O)N(C)C)cc3)ncn2)c1 | – | 15800 nM (active) |
| COc1ccc(N2CCN(Cc3nc4c(c(=O)[nH]c(=O)n4C)n3CCCc3ccccc3)CC2)cc1 | -8.33% | – |
| COc1ccc2c(Cc3c4ccccc4cc4ccccc34)cncc2c1O | – | 126 nM (active) |
| CN(Cc1ccco1)c1cc(-c2cccnc2)ncn1 | – | 316 nM (active) |
| N#Cc1cc(-c2ccc(Cl)cc2)cnc1Sc1ccccc1 | – | 398 nM (active) |
| CC(=O)Nc1ccc(S(=O)(=O)N=S(C)C)cc1 | – | inactive |
| O=[N+]([O-])c1c(NCCO)cc(Sc2nc3ccccc3s2)c2nonc12 | – | 1000 nM (active) |
| CO/N=C\C[C@@H]1C=C[C@H](OC(C)=O)[C@H](COC(C)=O)O1 | -9.17% [at 11.4 µM] | – |
| CC(C)N1CCN(c2ccncc2S(=O)(=O)N2CCCCC2)CC1 | -16.9% [at 2.29 µM] | – |
| O=C(Nc1ccc2c(c1)Cc1ccccc1-2)[C@@H]1[C@H](C(=O)O)[C@]2(Cl)C(Cl)=C(Cl)[C@@]1(Cl)C2(Cl)Cl | – | 3160 nM (active) |
| CCc1c(C(C)O)oc2ccc3c(C)cc(=O)oc3c12 (stereo not given) | – | 282 nM (active) |
| COC(=O)[C@@]1(Cc2ccccc2)[C@H]2c3cc(C(=O)N4CCCC4)n(Cc4ccc(OC)c(OC)c4)c3C[C@H]2CN1C(=O)c1ccccc1 | -22.9% | – |
| CCOc1cc(/C=C2/C(=N)N3C=CSC3=NC2=O)ccc1OCCCOc1ccccc1C | -27.4% | – |
| COc1cccc(-c2cc(NCCc3c[nH]c4ccc(OC)cc34)ncn2)c1 | – | 794 nM (active) |
| COC(=O)C1CC1C(NC(=O)[C@H]1CCCCN1)c1ccccc1 (stereo not given in full) | -23.3% | – |
| CCN(CC)CCCNC(=O)C1CCC(=O)N(c2ccc(OC)cc2)C1c1ccc(F)cc1 (stereo not given) | -25.8% | – |
| CCOC(=O)N1CCN(C(=O)CNCc2cccs2)CC1 | 0.601% | – |

| SMILES | activity, negative = inhibition | AC50 |
| --- | --- | --- |
| Cc1cccc(NC(=O)c2cc(N3C(=O)CCC3=O)ccc2Cl)n1 | -29.7% | – |
| COc1ccccc1-c1cc(NCc2cccnc2)ncn1 | – | 316 nM (active) |
| CC(C)NC(=O)N1CCN(c2ccncc2S(=O)(=O)N2CCOCC2)CC1 | -4.14% | – |
| Oc1cc2c(c(Cl)c1O)CCNC[C@H]2c1ccccc1 | -20.5% | – |
| C/C(=C\C(=O)c1ccc(Cl)cc1)NCc1ccc2c(c1)OCO2 | – | 1000 nM (active) |
| CC12CCC(C(=O)Nc3ncc([N+](=O)[O-])s3)(OC1=O)C2(C)C (stereo not given) | 0.774% | – |
| COC(=O)[C@H](C)NC(=O)C/C=C\[C@@H](C)[C@H]1C=C[C@H](O)[C@@H](CO)O1 | -5.17% [at 11.4 µM] | – |
| Nc1ccn([C@@H]2O[C@H](COC(=O)C34CC5CC(CC(C5)C3)C4)[C@@H](O)[C@@H]2O)c(=O)n1 | -18.7% [at 2.29 µM] | – |
| O=C(COc1ccc([N+](=O)[O-])cc1)Nc1ccc(C(=O)NCc2cccnc2)cc1 | -14.6% | – |
| Cc1ccc(S(=O)(=O)n2c3ccccc3c3nnc(C(=O)c4ccccc4)nc32)cc1 | -2.9% [at 11.4 µM] | – |
| CCCn1nc2cc(C(=O)NCc3ccccc3OC)ccc2c1OCC | -23.4% | – |
| CCN(CC)CCOC(=O)c1ccc(N)cc1 | – | inactive |
| CC(N)=O | -4.84% | – |
| CCCNC(=O)OC[C@H]1O[C@@H](CCO/N=C\[C@@H](NS(=O)(=O)c2ccc(C)cc2)[C@H](C)/C=C\CC(=O)OC)C=C[C@@H]1Oc1ccc(OC)cc1 | 2.17% [at 11.4 µM] | – |
| Cc1cc(-c2cc(C)c(O)c(C(C)(C)C)c2)cc(C(C)(C)C)c1O | – | 631 nM (active) |
| O=C(O)[C@H](Cc1ccc(O)c([N+](=O)[O-])c1)N1C(=O)c2ccccc2C1=O | -17.9% [at 2.29 µM] | – |
| CN(C)Cc1ccccc1-c1nc(NCc2ccccc2)c2ccccc2n1 | – | 1260 nM (active) |
| COc1ccc(CC(=O)Nc2ccc(-c3nnc(-c4ccccc4)o3)cc2)cc1 | -1.05% | – |
| CC(C)[C@H](N)c1nnc(SCc2ccc(Cl)cc2)o1 | – | 794 nM (active) |
| CN(C)c1oc(-c2ccccc2)nc1C#N | – | 3160 nM (active) |
| COCCNc1nc(-c2ccccc2C(F)(F)F)nc2ccccc12 | – | 1260 nM (active) |
| Cc1c(C(=O)N/N=C/c2ccccc2)sc(=S)n1C | – | 891 nM (active) |
| COC(=O)c1ccc(NC(=S)N2CCN(Cc3cccc(C)c3)CC2)cc1 | -18.6% | – |
